A selection: hits, their analogues and other compounds. The true share with any hit is near 19%.
HT1080-NT tox – kills 2HG-producing HT-1080-NT fibrosarcoma cells; HT-1080-NT fibrosarcoma viability, CellTiter-Glo ATP luminescence, 48 h; Potency, µM (doses to about 46.1 µM), for inactives: at the highest dose activity, negative = less viability, hits mostly cytotoxic; 360,000 compounds, 1.6% hits; AID 686970;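 note: NT is the 2HG producing partner of a matched IDH1 knockdown line; 0% = DMSO-treated cells and -100% = media-only wells without cells; nearly all actives have a fitted effect of over 55% in size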
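Viability by CellTiter-Glo luminescence after 48 h compound exposure at 37C of HT-1080-NT cells (750/well, RPMI, 5% FBS). % activity scaled between DMSO wells and medium-only wells, then curve-fitted and categorized by curve class.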
KB-3-1 tox – KB-3-1 parental cell cytotoxicity; 400,000 compounds, 1.4% hits; Potency, µM (series often up to 46.1 µM), actives largely listed as cytotoxic; AID 1347075; KB-3-1 viability, CellTiter-Glo ATP luminescence, 72 h; note: nearly all actives have a fitted effect of over 60% in size
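Viability of parental KB-3-1 cells, measured by CellTiter-Glo luminescence, followed a 72 h incubation at 37 °C with pinned compounds in phenol-red-free DMEM containing 10% FBS.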
KB-V1 MDR tox – KB-V1 MDR subline cytotoxicity; KB-V1 MDR cells viability, CellTiter-Glo, 72 h; 400,000 compounds, 3.4% hits; Potency, µM (top dose mostly 46.1 µM), actives largely listed as cytotoxic; note: nearly all actives have a fitted effect of over 60% in size
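In this primary screen, KB-V1 cells overexpressing P-gp are incubated with library compounds (lowest to highest concentration) for 72 h at 37 degrees C before a luminescent ATP viability read.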
HT1080 IDH1KD tx – toxicity to HT-1080 IDH1 knockdown cells (counter line); 360,000 compounds, 2% hits; Potency, µM (doses to about 46.1 µM), inactives show at the top dose activity, negative = toxicity, usual class: cytotoxic; HT-1080 IDH1 knockdown viability, ATP luminescence, 48 h;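 note: 0% = DMSO wells and -100% = cell-free medium wells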
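CellTiter-Glo luminescence after 48 h compound exposure at 37 degrees C of IDH1-knockdown HT-1080 cells in 5% FBS RPMI. %Activity scaled between DMSO wells and cell-free media wells, with curves fitted and assigned curve classes.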
TDP1 cell noCPT – qHTS for Inhibitors of human tyrosyl-DNA phosphodiesterase 1 (TDP1): qHTS in cells in absence of CPT | DT40 Tdp1-/- hTDP1 cells, no CPT, ATP luminescence, 48 h | 420,000 compounds, 15% hits | Potency, µM (top dose mostly 46.2 µM), for inactives: at the top dose activity change, negative = growth inhibition, hits mostly inhibitors | AID 686978, 2013; note: nearly all actives have a fitted effect of over 55% in size
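Compound effects on proliferation are scored in DT40 Tdp1-/-;hTDP1 cells in the absence of CPT. ATP levels (CellTiter-Glo luminescence) are recorded after a ≥48 hr, 37 °C incubation.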
DT40 TDP1 CPT – growth inhibition of DT40 Tdp1-/-;hTDP1 cells with camptothecin (screen for TDP1 inhibitors). chicken DT40 Tdp1-/-;hTDP1 cells + 20 nM CPT, ATP luminescence, 48 h. Potency, µM (doses to about 46.2 µM), for the others: top-dose activity change, negative = growth inhibition, hits mostly inhibitors. 420,000 compounds, 12% hits. AID 686979; note: nearly all actives have a fitted effect of over 55% in size
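Chicken DT40 Tdp1-/- cells complemented with human TDP1, 400 cells/well, exposed to compounds plus 20 nM camptothecin for at least 48 h at 37 C; viability read as ATP content by CellTiter-Glo luminescence.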
An asterisk follows results filed as active; i = inactive; ? = inconclusive; · = not tested or not shown; ! = not confirmed by another sample; [ ] = dose if it differs, or a comment. Calls come from the whole dose curve; as a rule, active = well fitted curve in the direction sought with a large enough effect; inconclusive = small, poorly fitted or top-dose-only effect, or another doubt; inactive = no such curve, though single readings can be large; an effect the other way counts as inactive or inconclusive. Unless noted, % is set by controls: 0 for no effect and ±100 for the full control effect; potency is the fitted concentration of half-maximal effect.

SMILES | HT1080-NT tox | KB-3-1 tox | KB-V1 MDR tox | HT1080 IDH1KD tx | TDP1 cell noCPT | DT40 TDP1 CPT
O=C(NC(=S)NCc1ccccc1)C1CCCCC1 | -8.7% | i | i | -4.5%[9.24 µM] | 20.6µM* | 18.4µM*
Cc1c(C(=O)NC2CCCc3ccccc32)oc2ccc(S(=O)(=O)N3CCCCC3)cc12 (configuration not stated) | -2.1% | i | i | 11.8% | ? | 0.259µM*
Cc1ccc(C)c(N2CCN(C(=O)c3ccc(-c4nc(COc5ccccc5)c(C)o4)cc3)CC2)c1 | · | i | i | · | 14.6µM* | 23.1µM*
CC1(c2ccc3ccccc3c2)NC(=O)N(CC(=O)Nc2ncccc2O)C1=O (configuration not stated) | -2.7% | i | i | -3.6% | 14.2% | -13.1%
O=C(NNS(=O)(=O)c1ccccc1[N+](=O)[O-])c1ccc(F)cc1 | -17.6% | ? | i | ? | 16.4µM* | ?
CCc1nnc(NC(=O)CSc2nc3cc(OC)ccc3cc2C)s1 | -2.8% | i | i | 4.1% | 8.2µM* | -28.0%
CN(C(=O)c1cccc(NC(=O)C2CCCN(C(=O)OC(C)(C)C)C2)c1)C1CCC1 (configuration not stated) | -4.5% | ? | i | -3.9% | 16.4µM* | 20.6µM*
O=C(NCCC1=CCCCC1)C1CC(=O)N(Cc2ccccc2)C1 (configuration not stated) | 8.0% | · | · | 9.2% | -3.5% | -3.4%
CCN(CC)C(C)C(=O)Nc1c2c(cc3c1CCC3)CCC2 (configuration not stated) | -0.2% | i | 9.2µM* | 1.2% | -15.1% | -26.9%
COc1ccc(C(=O)NCC(C)(C)SCc2c(C)cc(C)cc2C)cc1 | ? | i | 18.4µM* | -9.0% | 15.8µM* | 23.1µM*
COc1ccc(NC(=O)c2nnn(Cc3ccc(SC)cc3)c2N)c(OC)c1 | -1.3% | i | i | -16.4% | -14.4% | 17.9%
CC(C)c1cnc2c(c1SCc1cccc(C(F)(F)F)c1)c(=O)n(C)c(=O)n2C | · | · | · | · | 23.1µM* | ?
Cc1ccc(NC(=O)/C(C#N)=C/c2ccccc2Cl)cc1C | · | ? | i | · | 25.9µM* | 25.9µM*
CCOCCCn1c(SCC(=O)NCc2ccc3c(c2)OCO3)nc2ccccc2c1=O | 1.5% | i | 14.6µM* | 0.7% | ? | -0.1%
COc1cccc(NC(=O)Cn2nnc(C(=O)NCc3cccs3)c2N)c1 | ? | i | ? | ? | 4.4% | -17.0%
CCCCCCCCCCCCCCCCCC(=O)OCC(C)O (configuration not stated) | · | · | · | · | ? | -18.6%
O=C(c1ccc(CS(=O)c2ccccc2Cl)o1)N1CCOCC1 (configuration not stated) | -3.2% | i | i | 10.7% | 13.1% | -7.0%
COc1c(C(=O)Nc2nnc(C3CC3)s2)csc1Cl | 6.2% | i | i | 3.9% | 15.7% | -10.2%
C[C@@H]1CN([C@H](C)CO)C(=O)c2cc(NS(=O)(=O)c3cccs3)ccc2O[C@H]1CN(C)Cc1ccccc1 | -1.5% | i | i | 4.4% | ? | ?
C=CCn1c(SCc2c(C(=O)OC)sc(N)c2C(=O)OC)nnc1-c1ccc(Br)cc1 | -27.6% | i | i | -29.8% | 18.4µM* | ?
Cc1ccc(Cl)cc1N1CCN(C(=O)c2ccccc2SCC(=O)N2CCCC2)CC1 | 4.1%[9.24 µM] | i | i | -15.3% | 8.2µM* | 20.6µM*
Cc1noc(C)c1S(=O)(=O)N1CCCC(C(=O)NCCC2=CCCCC2)C1 (configuration not stated) | -7.7% | i | i | -13.8% | 16.4µM* | ?
Cc1cc(C(=O)Cn2nc(C(=O)O)c3ccccc3c2=O)c(C)n1CCc1ccc(Cl)cc1 | -0.5% | i | ? | -12.7% | ? | 20.6µM*
Cc1cc(NC(=O)c2cccs2)cc(-c2nc3cc(Cl)ccc3o2)c1O | · | i | ? | · | · | ·
COc1ccc(-c2cc(C(F)(F)F)n3nc(C(N)=O)cc3n2)cc1 | 22.7% | i | i | 18.6% | -14.1% | 0.6%
SMILES | HT1080-NT tox | KB-3-1 tox | KB-V1 MDR tox | HT1080 IDH1KD tx | TDP1 cell noCPT | DT40 TDP1 CPT
C(=C\c1ccccc1)/CN1CCN(C(c2cccs2)c2nnnn2-c2ccc3c(c2)OCCO3)CC1 (configuration not stated) | ? | i | ? | ? | 23.1µM* | ?
Nc1cc2sc(-c3ccc(C(=O)O)cc3)nc2cc1Cl | ? | ? | ? | ? | ? | 8.2µM*
O=C(c1ccc(=O)[nH]c1)N(Cc1cccs1)C1(C(=O)NC2CCCC2)CCCCC1 | 9.4% | i | i | 13.9% | -6.3% | -1.1%
COc1ccc(Cl)cc1CNC[C@H]1O[C@@H](n2cnc3c(=O)[nH]c(N)nc32)[C@H](O)[C@@H]1O | -3.4% | i | i | 18.1% | -2.0% | -13.5%
Cc1nc(NC(=O)CSc2nnc(-c3ccccc3)c(-c3ccccc3)n2)c(Cl)cc1Cl | -9.5% | i | ? | -0.7% | 25.9µM* | 23.1µM*
CC(C)c1nc(C(N)=O)c2[nH]c(=O)n(-c3ccc(F)cc3)c2n1 | 2.5% | i | i | 1.9% | ? | -18.9%
O=C(NC1CCS(=O)(=O)C1)Oc1ccccc1 (configuration not stated) | 2.0% | i | i | 6.9% | 25.9µM* | ?
Cc1cc(NS(=O)(=O)c2ccc(NC(=O)COc3ccc(Cl)cc3)cc2)nc(C)n1 | · | i | i | · | ? | ?
CN(C)c1ccc(C(=S)NCc2ccco2)cc1 | -1.0% | i | ? | 3.0%[9.24 µM] | ? | ?
COc1cccc(C(=O)Nc2cc(-c3cn4cccnc4n3)ccc2C)c1OC | · | · | · | · | 16.4µM* | ?
COCCN(C(=O)CNC(=O)c1ccco1)C(C(=O)NC1CCCC1)c1ccccc1F (configuration not stated) | 12.5% | i | i | 9.6% | -0.3% | 16.6%
COc1ccc(-c2nc3cc(F)ccc3cc2CN(C(=O)c2ccc3c(c2)OCO3)C2CC2)cc1 | · | · | · | · | -11.5% | 16.9%
Cn1nccc1C(=O)NCC1CCC2(CCN(Cc3ccc(-c4ccc(Cl)cc4)o3)CC2)O1 (configuration not stated) | · | · | · | · | 14.6µM* | ?
CN[C@H]1C[C@H]2c3[nH]c4ccccc4c3CCN2C(=O)[C@H]1[C@H](C)O | -1.0% | i | i | 1.2% | ? | -3.3%
CC(=O)Nc1cccc(-c2csc(C(NC(C)=O)c3ccc(F)c(F)c3)n2)c1 (configuration not stated) | 23.1% | i | i | 0.7% | -22.1% | -11.2%

Source: PubChem BioAssay
